In PubChem BioAssay AID1851 (National Center for Advancing Translational Sciences (NCATS), 2009):
About 5,800 (36%) of roughly 16,000 compounds were called active. Roughly 23% stayed inconclusive and do not appear here. The list shows a part of the results. Values without a mark were called inactive. Calls follow the shape of the dose curve; as a rule, active = well fitted curve in the direction sought with a large enough effect; inconclusive = small, poorly fitted or top-dose-only effect, or effect the other way; inactive = no such curve, though single readings can be large or run the other way.

The compounds below were run against Cytochrome P450 2C19 (Homo sapiens) (UniProt P33261) (assay: Cytochrome panel assay with activity outcomes). Details: recombinant CYP, pro-luciferin dealkylation, luminescence, p450-cyp2c19; series mostly up to 57.1 µM.
% is scaled to controls: 0 for no effect and ±100 for the full control effect.

Chain of Cytochrome P450 2C19 (Homo sapiens) (P33261 whole entry, looked up): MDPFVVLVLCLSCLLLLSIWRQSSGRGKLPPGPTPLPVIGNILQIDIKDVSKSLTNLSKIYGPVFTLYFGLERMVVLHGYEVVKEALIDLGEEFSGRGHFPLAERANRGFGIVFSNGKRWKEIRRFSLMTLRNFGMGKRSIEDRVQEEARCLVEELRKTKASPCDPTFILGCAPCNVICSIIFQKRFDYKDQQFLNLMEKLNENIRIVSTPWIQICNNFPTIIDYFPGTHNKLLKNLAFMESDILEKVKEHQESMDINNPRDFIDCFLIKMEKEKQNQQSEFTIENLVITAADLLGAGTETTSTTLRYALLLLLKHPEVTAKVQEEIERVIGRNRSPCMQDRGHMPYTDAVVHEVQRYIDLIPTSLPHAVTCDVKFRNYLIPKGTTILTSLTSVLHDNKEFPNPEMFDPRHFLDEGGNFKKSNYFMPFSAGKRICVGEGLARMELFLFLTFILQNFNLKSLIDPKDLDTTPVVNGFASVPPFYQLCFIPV

Row | Structure (SMILES) | AC50 | activity, negative = inhibition
1 | O=C(O)c1nn(-c2ccccc2)nc1-c1nn(-c2ccccc2)nc1C(=O)O | inactive | –
2 | CCOC(=O)n1c(=O)n(Cc2ccccc2Cl)c2ccccc21 | 0.282 µM (active) | –
3 | O=c1c(-c2ccc(F)c(F)c2)nc2cncnc2n1C1CC1 | inactive | –
4 | O=C(NC(=S)N(Cc1ccccc1)Cc1ccccc1)c1ccccc1F | 2.24 µM (active) | –
5 | CN(C)c1ncc2nc(-c3cccc(C#N)c3)c(=O)n(C[C@H]3CCCO3)c2n1 | inactive | –
6 | CC(C)(C[C@@]1(C)NC(=O)NC1=O)OCc1ccccc1 | – | 18.1% [at 11.4 µM]
7 | CCOC(=O)[C@]1(CC(=O)O)CCCC1=O | – | 5.42% [at 11.4 µM]
8 | CC(C)C(NC(=O)OCc1ccccc1)C(=O)O (configuration not stated) | inactive | –
9 | O=C(Oc1ccccc1)N1CCC2(CC1)CCN(c1cccc(-c3ccccc3)c1)CC2 | inactive | –
10 | COc1ccc(/C=C/C(=O)Nc2nc(C)cc(C)n2)cc1OC | inactive | –
11 | CCc1sc(N(C(=O)Cc2ccccc2)c2cccc(F)c2)nc1-c1ccc(C)cc1 | 2.82 µM (active) | –
12 | COc1ccc(OC)c(C(=O)CSc2nnc(Cc3cccs3)n2CCc2ccccc2)c1 | 1.78 µM (active) | –
13 | CCC(CC)C(=O)NCc1ccc2c(c1)cc(C)n2C | 14.1 µM (active) | –
14 | Cc1ccnn2cc3c(=O)n(C)c(=O)n(C)c3c12 | inactive | –
15 | Cc1sc(NC(=O)C2CCCCC2C(=O)O)c(C(N)=O)c1C (configuration not stated) | inactive | –
16 | COc1nc(OCCNC(C)=O)nc(N(C)C)n1 | inactive | –
17 | Clc1ccccc1-c1nc(NCc2cccs2)c2ccccc2n1 | 7.94 µM (active) | –
18 | CCOc1nc(NCCc2ccc(OC)c(OC)c2)nc(NC(C)(C)CO)n1 | 6.31 µM (active) | –
19 | COc1cc(/C=C(\C#N)C(N)=O)cc(CSc2nc3ccccc3s2)c1O | 3.16 µM (active) | –
20 | Clc1cc2c(c(CSC3=NCN(CC4CC4)CN3)c1)OCOC2 | – | 10.2% [at 11.4 µM]
21 | Cc1ccc(CCN2CC(C(=O)NCCCN(C)Cc3ccccc3)CC2=O)cc1 (configuration not stated) | inactive | –

Row | Structure (SMILES) | AC50 | activity, negative = inhibition
22 | O=C(Nc1ccc2ncccc2c1)Nc1ccc2ncccc2c1 | – | 14.5% [at 11.4 µM]
23 | COc1cccc([C@H]2Oc3ccc(OC)cc3/C(=N\O[C@@H](C)c3cn([C@H](CO)Cc4ccccc4)nn3)[C@@H]2O)c1 | – | -44.2% [at 11.4 µM]
24 | c1ccc(CCN2CCN=C2Cc2ccccc2)cc1 | – | 7.77% [at 11.4 µM]
25 | CCON=C1C(C)(C)C(C)(C)C(C)(C)C1(C)C | – | -8.06% [at 11.4 µM]
26 | CCCCSC(=S)N(C)C1CCS(=O)(=O)C1 (configuration not stated) | 3.98 µM (active) | –
27 | C[N+]1(C)CCC(OC(=O)C(c2ccccc2)c2ccccc2)CC1 | inactive | –
28 | O=C(NC1CCN(Cc2ccccc2)CC1)c1ccc(I)cc1 | 15.8 µM (active) | –
29 | COC(=O)c1c(NC(=O)CC2Nc3ccccc3NC2=O)sc(C)c1C (configuration not stated) | 11.2 µM (active) | –
30 | COC(=O)[C@@]1(Cc2ccccc2)[C@H]2c3cc(C(=O)N4CCCC4)n(CC4CC4)c3C[C@H]2CN1C(=O)c1ccccc1 | 3.16 µM (active) | –
31 | C(=C\c1nnc(-c2cccs2)o1)/c1ccccc1 | 22.4 µM (active) | –
32 | COCCN1C(=O)c2ccccc2C(C(=O)Nc2ccc3c(c2)OCCO3)C1c1ccc(F)cc1 (configuration not stated) | 28.2 µM (active) | –
33 | CCOC(=O)c1nnn(-c2nonc2N)c1-c1ccc(C)cc1 | 1.58 µM (active) | –
34 | CN(C)C(=O)c1ccc(-c2nc(NC3CCNCC3)c3ccccc3n2)cc1 | inactive | –
35 | CCN(CC)C(=O)c1cc2cc([N+](=O)[O-])ccc2s1 | 15.8 µM (active) | –
36 | CN1CCN(c2ncc3ncc(=O)n(Cc4cccs4)c3n2)CC1 | inactive | –
37 | Cc1ccc(S(=O)(=O)NNc2ccccc2)cc1 | 2.82 µM (active) | –
38 | O=c1c(-c2cccc(Cl)c2)nc2cncnc2n1C1CC1 | inactive | –
39 | O=C(Nc1ccc(Cl)cc1)OCc1cc(-c2ccccc2Cl)on1 | 0.316 µM (active) | –
40 | CCCC[C@@H]1C[C@H]1C(NC(=O)c1ccccc1)c1ccc(Cl)cc1 (some centres not stated) | 0.631 µM (active) | –
41 | CCCCCCC(C)n1cc(C(C)=O)c(=O)[nH]c1=O (configuration not stated) | 15.8 µM (active) | –
42 | COc1cccc(NS(=O)(=O)c2ccc3[nH]cc(C(=O)NCCN4CCOCC4)c(=O)c3c2)c1 | 22.4 µM (active) | –

Row | Structure (SMILES) | AC50 | activity, negative = inhibition
43 | CN(C1CCCCC1)S(=O)(=O)c1ccc(NC(=S)NC(=O)c2cccs2)cc1 | 3.55 µM (active) | –
44 | NC1=N[C@H](c2ccc(Cl)cc2)N(c2ccc(S(=O)(=O)Nc3ncccn3)cc2)C(N)=N1 | – | 8.72% [at 11.4 µM]
45 | CCC/C=C(\CCC)C(NC(=O)c1cccs1)c1ccc(C(F)(F)F)cc1 (configuration not stated) | 0.316 µM (active) | –
46 | O=[N+]([O-])c1ccc2c(c1)S(=O)c1ccccc1-2 (configuration not stated) | – | 14.6% [at 11.4 µM]
47 | CC(C)=CCC/C(C)=C/CO/N=C1/C[C@@H](O)[C@@H](O)[C@@H]2[C@@H]3C(=O)N(Cc4ccc5c(c4)OCO5)C(=O)[C@H]3CC[C@H]12 | – | -41.4% [at 11.4 µM]
48 | CC1=C/C(=N/O)C([C@H]2C=C(C)CC(C)(C)[C@@H]2O)C(C)(C)C1 (some centres not stated) | 1.58 µM (active) | –
49 | O=C(N/N=C1/C[C@@H](O)[C@@H](O)[C@@H]2[C@@H]3C(=O)N(Cc4ccccc4)C(=O)[C@H]3CC[C@H]12)OCc1ccccc1 | – | 0.945% [at 11.4 µM]
50 | CCNC(=O)C/C(C)=N/NC(=O)C12CC3CC(CC(C3)C1)C2 | inactive | –
51 | CN(Cc1ccco1)c1nc(-c2cccc(C#N)c2)nc2ccccc12 | 15.8 µM (active) | –
52 | CCCCCOC(=O)CSc1nnc(-c2ccccc2)c(=O)[nH]1 | 8.91 µM (active) | –
53 | O=c1onc2cnc3ccccc3n12 | inactive | –
54 | O=c1c2ccc(Cl)cc2nc(-c2cccc(C(F)(F)F)c2)n1O | 14.1 µM (active) | –
55 | CN(C)Cc1ccccc1-c1ccc2ncnc(NCc3ccccc3)c2c1 | inactive | –
56 | CC(=O)NCCNc1ncnc2ccc(-c3ccc4c(c3)OCO4)cc12 | 6.31 µM (active) | –
57 | CC(=O)NCCNc1ncnc2ccc(-c3ccccc3C)cc12 | 20 µM (active) | –
58 | C[C@@H]1CCN=C(N)S1 | inactive | –
59 | O=C1C2Sc3[nH]c(=O)sc3C(c3ccccc3)C2C(=O)N1c1ccc(Cl)cc1 (configuration not stated) | 2.82 µM (active) | –
60 | CN(C)CCNc1nc2c(c(=O)n(C)c(=O)n2C)n1C | – | -4.31% [at 11.4 µM]
61 | COCC(=O)N(C)c1nnc(-c2ccc([N+](=O)[O-])cc2)s1 | inactive | –
62 | CCC(C)Nc1c([N+](=O)[O-])cc(C)cc1[N+](=O)[O-] (configuration not stated) | 7.94 µM (active) | –
